Experimental findings from PubChem BioAssay (EPA / NIEHS) are described below.

Structures are written as SMILES. “And” between values parts separate entries of the source, which are not always exact repeats. Equal entries are not always repeated. A structure can be active in one record and inactive in another. The source made the active and inactive calls. The calls were made as follows: active = hit-call score of the fitted dose curve at least 0.9, where 1 is the maximum; inactive = score below 0.9.

The term AC50 denotes the concentration giving half of the maximal activity seen.

The nature of assay [1]: ATG_NFI_CIS: Attagene CIS-FACTORIAL HepG2 Assay for human Nuclear Factor I (NFI) (AID 2282989). The note with it: HepG2 cis-regulatory reporter, NFI response element transcription; actives raise or lower the signal. The procedure, abridged:
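Transfected HepG2 liver cells, exposed 24 h, supplied total RNA for oligo(dT) reverse transcription and reporter-specific PCR. Labelled, HpaI-cut fragments were sized by capillary electrophoresis; DMSO set the baseline for bidirectional fitting.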

The target in assay [2] is Myc proto-oncogene protein (Homo sapiens) (UniProt P01106). Nature of the assay: ATG_Myc_CIS: Attagene CIS-FACTORIAL HepG2 Assay for human Myelocytomatosis (Myc) Proto-Oncogene Transcription Factor (AID 2282990). The note with it: HepG2, Attagene cis-reporter transcription factor activity; actives raise or lower the signal. The procedure, abridged:
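Cells of the HepG2 human liver line bear multiple cis-driven reporter transcription units. Reporter mRNA after 24 h exposure is reverse-transcribed, amplified, labelled and resolved by capillary electrophoresis, with gain- or loss-of-signal fitting relative to DMSO.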

The nature of assay [3]: ATG_NF_kB_CIS: Attagene CIS-FACTORIAL HepG2 Assay for human Nuclear Factor Kappa B (NF-kB) (AID 2282991). The note with it: HepG2 Attagene cis-factorial NF-kB reporter mRNA; actives raise or lower the signal. Put shortly: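 HepG2 cells transiently transfected with multiplexed cis-element reporter units measuring endogenous transcription factor activity; reporter mRNA read 24 h after dosing by RT-PCR, fluorescent labelling, HpaI digestion and capillary electrophoresis. Bidirectional fit against DMSO baseline.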

Assay [4] is described as follows: ATG_NRF2_ARE_CIS: Attagene CIS-FACTORIAL HepG2 Assay for human Nuclear Factor Erythroid 2 Related Factor 2 (NFR2) response to Antioxidant Response Elements (ARE) (AID 2282992).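 As to AC50: reporter mRNA level measured by RT-PCR and capillary electrophoresis fluorescence.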 The note with it: HepG2 Attagene ARE/NRF2 reporter, transcription factor activity; actives raise or lower the signal. Put shortly:
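Transient MRTU transfection of HepG2; 24 h compound exposure; TriZol RNA, RT with oligo(dT), PCR, 6-FAM primer extension, HpaI cut, CE. Bidirectional fit vs DMSO.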

Assay [5] can be described thus: ATG_Oct_MLP_CIS: Attagene CIS-FACTORIAL HepG2 Assay for human Octamer-Binding Transcription Factor (Oct) (AID 2282993). The note with it: HepG2 Attagene cis-factorial Oct reporter, mRNA; actives raise or lower the signal. Put shortly:
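Using HepG2 cells bearing transfected cis-reporter constructs, mRNA induction was read after 24 h by fluorescent RT-PCR and capillary electrophoresis, with DMSO defining baseline for gain- or loss-of-signal fits.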

The target of assay [6] is Cellular tumor antigen p53 (Homo sapiens) (UniProt P04637). Briefly: ATG_p53_CIS: Attagene CIS-FACTORIAL HepG2 Assay for human p53 Transcription Factor (AID 2282994). The note with it: HepG2 p53 cis-element reporter, Attagene mRNA; actives raise or lower the signal. Put shortly: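 HepG2, transient MRTU transfection (cis promoter elements, endogenous TFs); 24 h dosing; RNA isolation, RT-PCR, 6-FAM primer extension, HpaI digest, CE fluorescence; bidirectional fit vs DMSO.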

A short description of assay [7]: BSK_3C_TissueFactor: BioMAP Diversity Plus: 3C Assay for Tissue Factor Biomarker Activity (AID 2282997). The note with it: BioMAP 3C HUVEC, tissue factor biomarker readout; actives raise or lower the signal. The procedure, abridged: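 ELISA read-out of Tissue Factor levels on human umbilical vein endothelium collected 24 h after chemical dosing. Gain or loss of signal was fitted relative to DMSO.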

Assay [8] can be described thus: BSK_3C_uPAR: BioMAP Diversity Plus: 3C Assay for Urokinase-type plasminogen activator receptor (uPAR) Biomarker Activity (AID 2282998). The note with it: BioMAP 3C HUVEC, uPAR biomarker ELISA; actives raise or lower the signal. The procedure, abridged: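 In this endothelial cell-based assay, human umbilical vein primary cells were treated with chemicals and harvested at 24 h. uPAR was quantified using ELISA, with gains or losses fitted relative to DMSO controls.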
(ELISA stands for enzyme-linked immunosorbent assay.)

Assay [9] can be described thus: BSK_3C_VCAM1: BioMAP Diversity Plus: 3C Assay for Vascular cell adhesion molecule 1 (VCAM1) Biomarker Activity (AID 2282999). The note with it: BioMAP 3C HUVEC, VCAM1 ELISA, cytokine-stimulated; actives raise or lower the signal. Put shortly:
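Endothelial cells from human umbilical vein are treated with test chemical. At 24 h, VCAM-1 is measured by ELISA, and responses in either direction are fitted relative to DMSO.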

Assay [10] in a line: BSK_4H_Eotaxin3: BioMAP Diversity Plus: 4H Assay for Eotaxin 3 Biomarker Activity (AID 2283000).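 As to outcome: CCL26 protein level quantified by ELISA in parallel with SRB cytotoxicity check.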 The note with it: primary human endothelial cells (HUVEC); actives raise or lower the signal. Put shortly:
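Chemicals were added to human umbilical vein endothelium cultures, and Eotaxin-3 was quantified by ELISA at 24 h. Values were derived by bidirectional fitting with DMSO serving as negative control and activity baseline.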

Myc proto-oncogene protein (Homo sapiens), sequence (P01106 whole entry, looked up): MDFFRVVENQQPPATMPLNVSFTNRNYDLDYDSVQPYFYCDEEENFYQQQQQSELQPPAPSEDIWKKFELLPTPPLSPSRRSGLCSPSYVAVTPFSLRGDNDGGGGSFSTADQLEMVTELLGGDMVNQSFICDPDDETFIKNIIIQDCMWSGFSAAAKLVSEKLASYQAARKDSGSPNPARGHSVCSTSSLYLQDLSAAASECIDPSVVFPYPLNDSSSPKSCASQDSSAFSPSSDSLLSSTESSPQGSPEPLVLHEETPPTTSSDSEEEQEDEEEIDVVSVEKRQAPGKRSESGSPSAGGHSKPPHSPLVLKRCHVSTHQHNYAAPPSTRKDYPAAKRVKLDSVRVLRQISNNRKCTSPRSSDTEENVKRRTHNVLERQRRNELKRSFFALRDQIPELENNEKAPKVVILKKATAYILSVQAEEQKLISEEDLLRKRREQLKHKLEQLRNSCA
Cellular tumor antigen p53 (Homo sapiens), sequence (P04637 whole entry, looked up): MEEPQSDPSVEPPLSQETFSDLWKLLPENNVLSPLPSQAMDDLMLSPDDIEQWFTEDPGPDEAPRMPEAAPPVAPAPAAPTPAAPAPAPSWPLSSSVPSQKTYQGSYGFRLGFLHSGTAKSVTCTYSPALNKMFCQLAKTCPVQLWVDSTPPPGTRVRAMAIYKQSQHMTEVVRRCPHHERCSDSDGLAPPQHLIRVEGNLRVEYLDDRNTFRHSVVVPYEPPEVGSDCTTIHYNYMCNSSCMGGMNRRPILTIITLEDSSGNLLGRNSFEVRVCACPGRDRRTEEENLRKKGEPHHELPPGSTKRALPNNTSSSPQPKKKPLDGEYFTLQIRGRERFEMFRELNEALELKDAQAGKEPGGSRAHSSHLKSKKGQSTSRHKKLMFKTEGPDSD

Take `CCCCCCCCCCCC[N+](C)(C)C`: the result in [1], in assay [2], in assay [3], in [5], in [6] and in assay [7] was inactive. Besides, the AC50 in assay [4] was 25.3 µM (active) and 18.9 µM (active); in [5] it was 20 µM (active); in assay [8], 20 µM (active); in [9], 25.8 µM (active); in assay [10], 29.9 µM (active).

Take `O=C(O)c1ccccc1-n1cc(C(=O)O)c(=O)c2cc(Nc3c(F)cc(F)cc3Cl)c(Cl)cc21`: the molecule was called inactive in [1], in assay [2], in assay [3], in [4], in assay [5] and in assay [6]. The outcome in assay [7], in assay [8], in assay [9] and in [10] was inactive.

`Cc1cccc2ccccc12`: the result in assay [1], in assay [3], in assay [4], in assay [5], in assay [6] and in assay [7] was inactive. Further, the result in [8], in assay [9] and in assay [10] was inactive.

With `CCCC(=O)OCCC(C)C`, the call in [1], in assay [3], in [4], in assay [5], in assay [6] and in [7] was inactive. Besides, the outcome in assay [8], in assay [9] and in [10] was inactive.

For `CCCCCc1ccc(N)cc1`, the call in assay [1], in assay [3], in assay [5], in assay [6], in assay [7] and in [8] was inactive. For the same molecule, in [9], the result was inactive. The AC50 is 20.2 µM (active) in [3]; 6.21 µM (active) and 6.72 µM (active) in assay [6]; 14 µM (active) in assay [10].

Take `O=c1ccc2ccccc2o1`: the outcome in [1], in [3], in [4], in assay [5], in assay [6] and in assay [7] was inactive. Besides, the outcome in assay [8] and in assay [9] was inactive.

Take `COc1cccc([C@H](O)C2CCN(CCc3ccc(F)cc3)CC2)c1OC`: the outcome in assay [1], in [3], in [7], in assay [8] and in assay [9] was inactive. The AC50 in assay [4] is 140 µM (active); in assay [5], 157 µM (active); in assay [6] it was 100 µM (active).

Regarding `CC[C@@H]1C[C@H](N(Cc2cc(C(F)(F)F)cc(C(F)(F)F)c2)C(C)=O)c2cc(C(F)(F)F)ccc2N1C(=O)OC(C)C`, the molecule was called inactive in assay [1], in assay [3], in [4], in assay [5], in assay [6] and in [7]. Further, the outcome in assay [8] and in assay [9] was inactive.

For the molecule `Clc1cc(Cl)c2c(c1)N=C1CCCCCN1C2`, the molecule was classed as inactive in assay [1], in assay [5], in [7], in [8] and in assay [9]. Further, the AC50 is 72.4 µM (active) in assay [3], 20.8 µM (active) in assay [4] and 50 µM (active) in [6].

As for `CN(C[C@@H](CC[N+]12CCC(C3CCCCC3)(CC1)CC2)c1ccc(Cl)c(Cl)c1)C(=O)c1cc(C(F)(F)F)cc(C(F)(F)F)c1`, the call in assay [1], in assay [3], in assay [4], in [5] and in assay [6] was inactive. Further, the AC50 in assay [7] is 23.5 µM (active); in [8], 14.3 µM (active); in [9], 31.9 µM (active); in assay [10] it was 30.4 µM (active).

As for `O=C1CCC(C2CCCCC2)CC1`, the outcome in assay [1], in assay [3], in assay [5], in assay [6], in assay [7] and in [8] was inactive. Further, in assay [9], the outcome was inactive. For the same molecule, the AC50 in assay [4] is 100 µM (active) [middle of 4 runs]; in assay [6], 166 µM (active).

As for `Cc1cc(F)ccc1-c1cc(N2CC[C@@H](O)[C@H]2CO)ncc1N(C)C(=O)C(C)(C)c1cc(C(F)(F)F)cc(C(F)(F)F)c1`, the molecule was classed as inactive in [1], in [3], in assay [4], in [5] and in assay [6]. The AC50 is 12.4 µM (active) in assay [7], 9.24 µM (active) in assay [8] and 11.8 µM (active) in assay [9].

As to `CN1C(=O)N(c2ccccc2Br)Cc2cnc(Nc3ccc4c(c3)OCC(CO)O4)nc21` (stereo not drawn), the result in assay [1], in [3] and in [4] was inactive. The AC50 in assay [5] is 9.54 µM (active); in assay [6], 0.0368 µM (active); in assay [7], 9.9 µM (active); in [8] it was 10.7 µM (active); in [9], 33.6 µM (active).

In the case of `CC(C)(O)c1ccc(CNC(=O)c2cccnc2Oc2ccc3nonc3c2)cc1`, the call in assay [1], in assay [3], in [4], in assay [5], in [6] and in [7] was inactive. Besides, the result in [8] and in [9] was inactive.

Regarding `Cc1ncc(CO)c(CO)c1O`, the result in assay [1], in [4], in assay [5], in assay [6], in assay [7] and in assay [8] was inactive. Moreover, in assay [9], the outcome was inactive.

For `Cc1cn([C@H]2C[C@H](N=[N+]=[N-])[C@@H](CO)O2)c(=O)[nH]c1=O`, the call in assay [1], in [3], in assay [4], in assay [5], in assay [6] and in assay [7] was inactive. Further, the outcome in assay [8], in [9] and in assay [10] was inactive.

In the case of `CC[C@H](NC(=O)c1cc(F)ccc1NS(=O)(=O)c1cccc2cccnc12)c1ccccc1`, the outcome in [1], in assay [3], in assay [5], in assay [6], in [7] and in assay [8] was inactive. Also, the result in assay [9] and in [10] was inactive. Moreover, the AC50 in assay [4] was 0.13 µM (active).

With `Cc1c2ccccc2c(C)c2c1ccc1ccccc12`, the molecule was called inactive in assay [1], in assay [3], in assay [5], in [6] and in assay [7]. In addition, the results for the AC50 in assay [4], in [8] and in [9] were 12.4 µM (active), 15.2 µM (active) and 20 µM (active), respectively.

For the molecule `CC(C)(C)c1cc(/C=C2\SC(N)=NC2=O)cc(C(C)(C)C)c1O`, the AC50 in assay [1] is 18.4 µM (active); in assay [4], 11.6 µM (active); in assay [5], 16.2 µM (active); in assay [6], 11 µM (active); in assay [7] it was 14.8 µM (active); in [8], 31.6 µM (active). Further, the AC50 in assay [9] is 29.4 µM (active). Besides, the call in assay [3] was inactive.

As to `CCCCCCCCCCCCO`, the call in [1], in assay [2], in assay [4], in assay [5] and in assay [6] was inactive. The AC50 in [7] is 36.3 µM (active); in [8], 32.7 µM (active); in [9], 38.7 µM (active); in [10], 31.1 µM (active).
